The list is not random: actives were taken first. Their share in the collection is about 4.1%.
NALP1 yeast inh: inhibitors of NALP1 inflammasome in yeast; S. cerevisiae NALP1/ASC/caspase-1 growth, X-gal OD620, 72 h; inhibition, % at 10 µM; hit rate 0.61% among 280,000; in the data active = inhibition mostly above about 24%, no sharp cut-off; inactive = mostly below about 32%
TIM10 inh: growth inhibitors of TIM10 yeast strain; S. cerevisiae TIM10 strain growth, BacTiter-Glo luminescence, 24 h; inhibition, % at 10 µM; hit rate 1.4% among 330,000;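 active = inhibition of 40% or more at the single tested concentration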;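 also: wild-type TIM10 isogenic control strain grown at permissive 25 °C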
tim23-1 inh: tim23-1 yeast growth inhibition; S. cerevisiae tim23-1 growth, BacTiter-Glo luminescence, 24 h; inhibition, % at 20 µM; hit rate 1.3% among 330,000;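 active = growth inhibition of the mutant yeast at or above 50%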;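 also: temperature-sensitive mutant grown at 25 °C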
PfHsp90 yeast 2: inhibits growth of yeast expressing Plasmodium falciparum Hsp90. S. cerevisiae expressing PfHsp90, BacTiter-Glo ATP, 48 h; yeast lacking PDR1 and PDR3 efflux regulators. inhibition, % at 9.4 µM. hit rate 0.32% among 310,000;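 active = every replicate shows inhibition above about 80%, whatever the replicate mean, limit read from the data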
NALP3 yeast inh: NALP3 inhibition in yeast; Yeast reconstituted NLRP3/ASC/caspase-1, beta-gal luminescence, 24 h; inhibition, % at 10 µM; hit rate 0.39% among 330,000;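 active = inhibition of 50% or more; inactive = inhibition below 50%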
tim10-1 inh: inhibits growth of tim10-1 mutant yeast. S. cerevisiae tim10-1 ts strain growth, BacTiter-Glo, 24 h. hit rate 2.2% among 330,000. inhibition, % at 20 µM;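 active = inhibition of at least 40%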;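 also: mutant grown at 25 °C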
NALP3 confirm: NALP3 inhibition confirmation in yeast; shares compounds with NALP3 yeast inh; yeast expressing human NALP3, luminescence; inhibition, % at 10 µM; hit rate 81% among 1,300; AID 435006; in the data active = inhibition above about 48%
Casp1 ASC ctr: counter-screen for NALP3 inhibitors: yeast caspase-1-ASC; shares compounds with NALP3 yeast inh; yeast expressing Caspase-1-ASC, luminescence counter screen; inhibition, % at 10 µM; hit rate 66% among 1,000; AID 488784
NALP3 yeast rt: retest-confirmed inhibitor of NALP3 in yeast; yeast expressing human NALP3, luminescence read-out; hit rate 53% among 1,000; shares compounds with NALP3 yeast inh; inhibition, % at 10 µM
tim10-1 conf: tim10-1 yeast growth inhibition, confirmed; shares compounds with tim10-1 inh; S. cerevisiae tim10-1 ts strain growth, BacTiter-Glo, 24 h; inhibition, % at 20 µM; hit rate 56% among 7,400; AID 463213;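 active = inhibition of yeast growth at or above a set limit in either of two repeat tests at 20 µM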;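 also: tim10-1 mutant grown at permissive 25 °C to find synthetic lethal compounds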
TIM10 conf: confirmation of TIM10 yeast growth inhibitors; shares compounds with TIM10 inh; S. cerevisiae tim10 strain growth, BacTiter-Glo luminescence, 24 h; AID 463215; hit rate 63% among 4,600; inhibition, % at 10 µM;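 active = inhibition of yeast growth at or above a set limit in either of two replicates at 10 µM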; also: this counterscreen used the strain with wild-type TIM10
Numbers stand for hits. Rule as the data show it, unless noted: active = inhibition above about 50%; inactive = the rest.

What do the screens show for `Cc1ccccc1-c1cc2c(nn1)-c1ccccc1C2=O`?
NALP1 yeast inh: inactive; TIM10 inh: 44; tim23-1 inh: inactive; PfHsp90 yeast 2: inactive; NALP3 yeast inh: 61; tim10-1 inh: inactive; NALP3 confirm: 55; Casp1 ASC ctr: inactive; NALP3 yeast rt: inactive; TIM10 conf: 30

What do the screens show for `CS(=O)(=O)c1cccc(C(=O)OCC(=O)NC(=O)Nc2ccccc2F)c1`?
TIM10 inh: inactive; tim23-1 inh: inactive; NALP3 yeast inh: inactive; tim10-1 inh: inactive

How did COc1ccc(C(=O)NNC(=S)NC(=O)c2ccc(Cl)cc2)cc1 do in these assays?
TIM10 inh: 42; tim23-1 inh: inactive; PfHsp90 yeast 2: inactive; NALP3 yeast inh: 54; tim10-1 inh: inactive; NALP3 confirm: 58; Casp1 ASC ctr: 60; NALP3 yeast rt: 58; TIM10 conf: inactive

How did CSc1cccc(NC(=O)CN(C)S(=O)(=O)c2cnc[nH]2)c1 do in these assays?
NALP1 yeast inh: inactive; TIM10 inh: inactive; tim23-1 inh: inactive; PfHsp90 yeast 2: inactive; NALP3 yeast inh: inactive; tim10-1 inh: inactive

What do the screens show for `COc1ccc2cc3cc(C(=O)NCCN4CCN(c5ccccc5F)CC4)oc3nc2c1`?
NALP1 yeast inh: inactive; TIM10 inh: 79; tim23-1 inh: inactive; PfHsp90 yeast 2: inactive; NALP3 yeast inh: 53; tim10-1 inh: 71; NALP3 confirm: inactive; tim10-1 conf: 63; TIM10 conf: inactive

How did O=C(NCc1ccc(Cl)cc1)C(=O)NCC1OCCCN1S(=O)(=O)c1cccs1 (stereo not drawn) do in these assays?
NALP1 yeast inh: inactive; TIM10 inh: inactive; tim23-1 inh: inactive; PfHsp90 yeast 2: inactive; NALP3 yeast inh: inactive; tim10-1 inh: inactive

How did CN(C)/N=C/c1ccc(Sc2ccc([N+](=O)[O-])cc2[N+](=O)[O-])o1 do in these assays?
NALP1 yeast inh: inactive; TIM10 inh: 40; tim23-1 inh: inactive; PfHsp90 yeast 2: inactive; NALP3 yeast inh: 54; tim10-1 inh: 43; NALP3 confirm: inactive; tim10-1 conf: 44; TIM10 conf: 47

How did Cc1ccc([N+](=O)[O-])cc1NC(=O)c1c(-c2ccccc2)noc1C do in these assays?
NALP1 yeast inh: inactive; TIM10 inh: inactive; tim23-1 inh: inactive; PfHsp90 yeast 2: inactive; NALP3 yeast inh: inactive; tim10-1 inh: inactive

How did CCCCNC(=O)[C@]1(C)CCC[C@@]2(C)C3CC[C@@]4(C)C[C@]3(CCC21)CC4=O (stereo partly drawn) do in these assays?
TIM10 inh: 59; tim23-1 inh: inactive; PfHsp90 yeast 2: inactive; NALP3 yeast inh: 54; tim10-1 inh: inactive; NALP3 confirm: 50; Casp1 ASC ctr: 60; NALP3 yeast rt: 53; TIM10 conf: inactive

Results for CCN(CC)C(=O)CSc1nnc(SC(C)C(=O)NC2CC2)s1 (stereo not drawn) ?
TIM10 inh: inactive; tim23-1 inh: inactive; PfHsp90 yeast 2: inactive; NALP3 yeast inh: inactive; tim10-1 inh: inactive

How did O=S(=O)(Nc1ccc(N=Nc2ccccc2)cc1)c1ccccc1 do in these assays?
NALP1 yeast inh: inactive; TIM10 inh: 42; tim23-1 inh: inactive; PfHsp90 yeast 2: inactive; NALP3 yeast inh: 59; tim10-1 inh: 55; NALP3 confirm: inactive; tim10-1 conf: 51; TIM10 conf: inactive

How did Oc1c(/C=N/c2ccccn2)sc2ccccc12 do in these assays?
NALP1 yeast inh: inactive; TIM10 inh: 69; tim23-1 inh: inactive; PfHsp90 yeast 2: inactive; NALP3 yeast inh: 65; tim10-1 inh: inactive; NALP3 confirm: 76; Casp1 ASC ctr: inactive; NALP3 yeast rt: 70; TIM10 conf: 62

What do the screens show for `C=CCc1c(C)c(C#N)c2nc3ccccc3n2c1NCCN(C)C`?
NALP1 yeast inh: 33; TIM10 inh: 80; tim23-1 inh: inactive; PfHsp90 yeast 2: 109; NALP3 yeast inh: 54; tim10-1 inh: 49; NALP3 confirm: 81; Casp1 ASC ctr: 78; NALP3 yeast rt: inactive; tim10-1 conf: 60; TIM10 conf: 85

What do the screens show for `Oc1ccc(N=Nc2ccc3c(c2)OCCO3)c2cccnc12`?
NALP1 yeast inh: inactive; TIM10 inh: inactive; tim23-1 inh: inactive; PfHsp90 yeast 2: inactive; NALP3 yeast inh: inactive; tim10-1 inh: inactive

Results for COc1cccc2sc(N(CCN(C)C)C(=O)c3ccc4c(c3)CCCC4)nc12 ?
NALP1 yeast inh: inactive; TIM10 inh: inactive; tim23-1 inh: inactive; PfHsp90 yeast 2: inactive; NALP3 yeast inh: inactive; tim10-1 inh: inactive

What do the screens show for `CCOC(=O)c1c(C)[nH]c(C(=O)CN(C)CC(=O)Nc2ccccc2C(F)(F)F)c1C`?
TIM10 inh: inactive; tim23-1 inh: inactive; PfHsp90 yeast 2: inactive; NALP3 yeast inh: inactive; tim10-1 inh: inactive

How did CCSc1nnc(SCC(=O)c2c(N)n(C)c(=O)n(C)c2=O)s1 do in these assays?
TIM10 inh: inactive; tim23-1 inh: inactive; PfHsp90 yeast 2: inactive; NALP3 yeast inh: inactive; tim10-1 inh: inactive

What do the screens show for `CCN(CC)C(=O)Cn1cc(C(=O)C(=O)NCCCN2CCCCC2)c2ccccc21`?
NALP1 yeast inh: inactive; TIM10 inh: inactive; tim23-1 inh: inactive; PfHsp90 yeast 2: inactive; NALP3 yeast inh: inactive; tim10-1 inh: inactive

How did Cc1ccc(C(c2nnnn2C2CCCCC2)N2CCc3ccccc32)cc1 (stereo not drawn) do in these assays?
NALP1 yeast inh: inactive; TIM10 inh: inactive; tim23-1 inh: inactive; PfHsp90 yeast 2: inactive; NALP3 yeast inh: inactive; tim10-1 inh: inactive

What do the screens show for `COc1ccc2[nH]c(=O)c(CN(CC3CCCO3)C(=S)Nc3ccccc3)cc2c1` (stereo not drawn)?
NALP1 yeast inh: inactive; TIM10 inh: inactive; tim23-1 inh: inactive; PfHsp90 yeast 2: inactive; NALP3 yeast inh: inactive; tim10-1 inh: inactive

Results for COc1cccc(C(C[N+](=O)[O-])c2c(C)[nH]n(-c3ccccc3)c2=O)c1 (stereo not drawn) ?
NALP1 yeast inh: 85; TIM10 inh: 62; tim23-1 inh: inactive; PfHsp90 yeast 2: inactive; NALP3 yeast inh: 52; tim10-1 inh: 51; NALP3 confirm: 58; Casp1 ASC ctr: inactive; NALP3 yeast rt: inactive; tim10-1 conf: 64; TIM10 conf: 89

Results for O=C(NC(=S)Nc1cccc([N+](=O)[O-])c1)C1CCCC1 ?
NALP1 yeast inh: inactive; TIM10 inh: 47; tim23-1 inh: inactive; PfHsp90 yeast 2: inactive; NALP3 yeast inh: 54; tim10-1 inh: 54; NALP3 confirm: 73; Casp1 ASC ctr: 60; NALP3 yeast rt: 58; tim10-1 conf: 45; TIM10 conf: 52

Screens from PubChem.
